{"source": "PubChem BioAssay AID602192", "about": "(The Scripps Research Institute Molecular Screening Center, 2012)", "note": "Out of some 2,400 compounds screened, about 750 (31%) were called active. A selection follows. Unmarked numbers belong to inactive results.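 The calls were made as follows: active = mean activation across replicates above the hit cutoff set in the earlier primary screen (cut at about 8% in these data); inactive = the rest.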"}
{"target": "Melanocortin receptor 4 (Homo sapiens) (UniProt P32245)", "sequence (P32245 whole entry, looked up)": "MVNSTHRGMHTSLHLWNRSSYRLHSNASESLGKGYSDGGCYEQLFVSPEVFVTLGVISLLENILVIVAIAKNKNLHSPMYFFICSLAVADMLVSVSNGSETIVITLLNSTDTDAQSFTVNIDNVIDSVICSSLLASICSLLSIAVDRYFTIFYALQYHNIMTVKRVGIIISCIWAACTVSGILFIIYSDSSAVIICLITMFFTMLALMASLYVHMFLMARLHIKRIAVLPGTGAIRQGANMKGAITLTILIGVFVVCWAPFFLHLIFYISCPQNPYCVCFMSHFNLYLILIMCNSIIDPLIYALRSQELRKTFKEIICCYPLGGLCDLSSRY", "assay": "activators of MC4R arrestin recruitment – cell-based, luminescence, U2OS, confirmation (AID 602192)", "settings": "U2OS MC4R beta-arrestin recruitment, at 8.9 µM, stronger effect = higher value, scaled DMSO 0%, Melanotan II 100%"}
{"molecule": "CC(C)c1ccc2c(c1)c(SC(C)(C)C)c(CC(C)(C)C(=O)O)n2Cc1ccc(Cl)cc1", "activation": "6.79%"}
{"molecule": "O=C(NC(c1ccc(-c2ccccc2)cc1)c1cnccn1)C1CCN(CCOc2ccc(Cl)cc2Cl)CC1", "note": "(centres undefined)", "activation": "7.32%"}
{"molecule": "COc1ccc(CC(N)c2csc(NC(=O)NC(c3ccccc3)c3ccccc3)n2)cc1", "note": "(centres undefined)", "activation": "17.4% (active)"}
{"molecule": "COc1ccc(S(=O)(=O)N2CCC(C(=O)OCC(=O)c3ccccc3)CC2)cc1[N+](=O)[O-]", "activation": "5.6%"}
{"molecule": "Cc1cc(C)cc(C(=O)OCC(=O)NCCNC(=O)COC(=O)c2cc(C)cc(C)c2)c1", "activation": "0.95%"}
{"molecule": "COc1ccc(Cl)cc1-n1c(C)cc(C(=O)OCC(=O)N2CC(=O)Nc3ccccc32)c1C", "activation": "10.5% (active)"}
{"molecule": "COc1ccc(S(=O)(=O)N/N=C\\c2ccc(OC)c(COc3ccc(C)cc3[N+](=O)[O-])c2)cc1", "activation": "1.84%"}
{"molecule": "Cc1ccc(-c2csc(SCC(=O)Nc3cc(C)on3)n2)cc1", "activation": "3.04%"}
{"molecule": "O=C(Cn1cnc2c(nnn2-c2ccccc2)c1=O)N1CCC(Cc2ccccc2)CC1", "activation": "5%"}
{"molecule": "CCOC(=O)c1c(-c2ccccc2)oc2cc(Br)c(O)c(C=O)c12", "activation": "12.2% (active)"}
{"molecule": "O=C(OCc1cn(-c2ccc(Cl)c(Cl)c2)nn1)c1ccccc1Cl", "activation": "-2.69%"}
{"molecule": "N#CC(=C1SC=CS1)c1nc(-c2ccccc2)cs1", "activation": "-2.79%"}
{"molecule": "Cc1ccc(Nc2nnc(SCC(=O)c3cc4ccccc4o3)s2)cc1C", "activation": "1.84%"}
{"molecule": "COc1ccc(Nc2ncnc3sc(-c4ccccc4)cc23)c(OC)c1", "activation": "5.2%"}
{"molecule": "Cc1ccsc1/C=N/Nc1ccc(Cl)nn1", "activation": "2.12%"}
{"molecule": "O=C(CSc1ccccc1)Nc1nnc(/C=C/c2ccccc2)s1", "activation": "32.6% (active)"}
{"molecule": "CCc1ccc2c(c1)cc(CN(C(=S)Nc1ccccc1Cl)C1CC1)c1nnnn12", "activation": "0.41%"}
{"molecule": "Brc1ccc(-c2csc(N/N=C/c3cccnc3)n2)cc1", "activation": "-2.16%"}
{"molecule": "Oc1ccccc1N1CCN(c2ncnc3sc(-c4ccccc4)cc23)CC1", "activation": "3.16%"}
{"molecule": "CCCCCCCCCCOC(=O)Cn1c(COc2cccc(OC)c2)[n+](C)c2ccccc21", "activation": "21.6% (active)"}
{"molecule": "Clc1ccccc1Nc1nc(NCc2cccs2)nc2ccsc12", "activation": "2.53%"}
{"molecule": "Cc1cccc(C)c1OC(=O)CSc1nnc(-c2ccccc2)o1", "activation": "2.94%"}
{"molecule": "CCCOc1ccc(C(=O)C(CCC(CNCC)C(=O)c2ccc(OCCC)cc2)CNCC)cc1", "note": "(centres undefined)", "activation": "47% (active)"}
{"molecule": "COc1ccccc1-c1cc(NC(C)=O)c2ncc(-c3ccc(F)cc3)n2c1", "activation": "15.2% (active)"}
{"molecule": "COc1ccc(OCC(=O)Nc2ccc(N3CCC(C)CC3)cc2)cc1", "activation": "2.6%"}
{"molecule": "Cc1c(-c2ccccc2)n[nH]c1C(=O)N=Nc1c(O)[nH]c2ccccc12", "activation": "3.31%"}
{"molecule": "Cc1ccc(-n2nc3cc(Cl)c(NC(=O)c4ccco4)cc3n2)cc1", "activation": "0.27%"}
{"molecule": "CC(=O)Nc1ccc(NC(=O)c2sc3nc4c(c(-c5ccc(C)cc5)c3c2N)CCC4)cc1", "activation": "5.71%"}
{"molecule": "CCN(CC)c1ccc(C(=O)N/N=C/c2ccc(N3CCOCC3)cc2)cc1", "activation": "3.23%"}
{"molecule": "O=C(CCCN1C(=O)/C(=C\\c2ccco2)SC1=S)Nc1cccc2ccccc12", "activation": "-0.83%"}
{"molecule": "CCc1ccc(Nc2ncc3c(n2)CC(c2ccco2)CC3=O)cc1", "note": "(centres undefined)", "activation": "0.77%"}
{"molecule": "Cc1csc(NC(=O)c2ccc(-c3ccc(Cl)cc3Cl)o2)n1", "activation": "9.09% (active)"}
{"molecule": "CCOC(=O)c1[nH]c2c(c1-c1ccccc1)C(=O)CC(c1ccc(Cl)cc1)C2", "note": "(centres undefined)", "activation": "2.82%"}
{"molecule": "O=C(CCCCCN1C(=O)c2cccc3cccc(c23)C1=O)NCc1ccco1", "activation": "6.44%"}
{"molecule": "N#CCC(=O)N/N=C/c1cn(Cc2ccc3ccccc3c2)c2ccccc12", "activation": "2.4%"}
{"molecule": "CSc1ccc(/C=N\\NC(=O)COc2ccc(Cl)cc2Br)cc1", "activation": "4.69%"}
{"molecule": "COc1cccc(-c2cnc3c(NC(C)=O)cc(-c4cc(F)ccc4OC)cn23)c1", "activation": "27.2% (active)"}
{"molecule": "COC(=O)c1sccc1NC(=O)c1cc(OC)c(OC)c(OC)c1", "activation": "3.33%"}
{"molecule": "Cn1c(=S)sc2ccc3ccccc3c21", "activation": "2.83%"}
{"molecule": "O=C(OC12CC3CC(CC(C3)C1)C2)c1ccc(NCc2cc(O)ccc2O)cc1", "activation": "5.55%"}
{"molecule": "COc1ccc2sc(-c3ccc(S(C)(=O)=O)cc3)c(C#Cc3cncn3C)c2c1", "activation": "27.1% (active)"}
{"molecule": "COc1ccc(C(=O)n2nc(-c3ccc(C)cc3)nc2N)cc1OC", "activation": "0.77%"}
{"molecule": "CC(=O)c1sc(NC(=O)CCCOc2ccccc2C)nc1C", "activation": "5.8%"}
{"molecule": "COc1ccc(Nc2oc(-c3ccccc3Cl)nc2C#N)cc1", "activation": "6.82%"}
{"molecule": "O=C1N/C(=C/c2cccn2-c2ccccc2)C(=O)N1c1cccc(Cl)c1", "activation": "13.2% (active)"}
{"molecule": "COc1cc(/C=C2\\Oc3ccc(C#Cc4ccc(O)cc4)cc3C2=O)cc(OC)c1", "activation": "17.7% (active)"}
{"molecule": "COc1cccc2sc(N(CCCN(C)C)C(=O)C(c3ccccc3)c3ccccc3)nc12", "activation": "19.5% (active)"}
{"molecule": "CSc1ccc(S(=O)(=O)NCc2ccc(Cl)cc2)cc1", "activation": "1.19%"}
{"molecule": "Cc1ccc([C@H]2C[C@H](O)[C@@H](n3cc(COC(=O)c4ccccc4)nn3)CN2C(=O)C2CCCCC2)cc1", "activation": "1.84%"}
{"molecule": "O=C(CCCN1C(=O)/C(=C/c2cccs2)SC1=S)Nc1ccc(O)cc1", "activation": "11.8% (active)"}
{"molecule": "COc1ccc(Cc2nnc(NC(=O)c3ccc(OC)cc3OC)s2)cc1", "activation": "-0.87%"}
{"molecule": "Cc1ccc(Sc2ccc(NC(=O)c3ccc(F)cc3)cc2C#N)cc1", "activation": "2.18%"}
{"molecule": "CCCCCCCCCCOC(=O)Cn1c(COc2ccc(C)cc2)[n+](C)c2ccccc21", "activation": "29.9% (active)"}
{"molecule": "NC(N)=Nc1nc(-c2ccccc2)c2cc(Cl)ccc2n1", "activation": "19.8% (active)"}
{"molecule": "COc1cc(NC(=O)c2cncc(-c3ccc(C#N)cc3)c2)cc(C(=O)Nc2cccc(C(F)(F)F)c2)c1", "activation": "2.95%"}
{"molecule": "Cc1ccc(-n2cc3ccc([N+](=O)[O-])cc3n2)cc1", "activation": "5.74%"}
{"molecule": "COc1ccc(C(=O)c2oc3ccc(Br)cc3c2NC(C)=O)cc1", "activation": "1.93%"}
{"molecule": "COCCN(CCOC)S(=O)(=O)c1ccc(C(=O)Nc2nc3c(s2)CCc2ccccc2-3)cc1", "activation": "0.54%"}
{"molecule": "CCC(=O)c1cc2c(cc1NC(=O)c1cccs1)OCCO2", "activation": "6.01%"}
{"molecule": "Cc1ccc(S(=O)(=O)NCCC(=O)Nc2ccc(C)c(Cl)c2)cc1C", "activation": "3.25%"}
{"molecule": "CN(C)CCNC(=O)c1cccc(-c2cnc3c(NC=O)cc(-c4cccc(C(F)(F)F)c4)cn23)c1", "activation": "20.8% (active)"}
{"molecule": "CCCCNc1c(-c2cccc(Sc3ccc(OC)cc3)c2)nc2ccccn12", "activation": "5.36%"}
{"molecule": "S=C(NCCCc1cnc[nH]1)NCCCN(Cc1ccc(Cl)c(Cl)c1)c1ccc(Br)cn1", "activation": "12.9% (active)"}
{"molecule": "Cc1cc(/C=C(/C#N)C(=O)Nc2ccc(Cl)cc2)c(C)n1-c1cccnc1", "activation": "0.76%"}
{"molecule": "Cc1ccc(Nc2nnc(SCc3ccccc3)s2)cc1", "activation": "9.35% (active)"}
{"molecule": "Clc1ccc(Nc2ncnc3c2nnn3Cc2ccccc2)cc1", "activation": "-0.43%"}
{"molecule": "CCN1C[C@@H]2[C@@H]3C(=O)N(Cc4ccccc4)C(=O)[C@@H]3[C@](Cc3ccccc3)(C(=O)OC)N2C1=NC1CCCCC1", "activation": "17% (active)"}
{"molecule": "O=C(Nc1sc2c(c1-c1nc3ccccc3[nH]1)CCCC2)C1CC1", "activation": "6.22%"}
{"molecule": "CC(C)Oc1c(Br)cc(Br)cc1/C=N/NC(N)=S", "activation": "13.3% (active)"}
{"molecule": "Cc1ccc(NC(=O)Nc2ccccc2)c(Br)c1", "activation": "3.05%"}
{"molecule": "CN(C)CCCN(C(=O)c1ccc(S(=O)(=O)N2CCCCCC2)cc1)c1nc2ccc(Br)cc2s1", "activation": "15.3% (active)"}
{"molecule": "O=C(CCCn1c(SCC(=O)c2ccc(F)cc2)nc2ccccc2c1=O)NCc1ccco1", "activation": "4.27%"}
{"molecule": "Fc1ccccc1/C=N/Nc1cc(N2CCCCC2)ncn1", "activation": "-2.37%"}
{"molecule": "CC(=O)Nc1cc(-c2ccccc2F)cn2c(-c3cccc(C(F)(F)F)c3)cnc12", "activation": "19% (active)"}
{"molecule": "CCN1CCC2(CC1)N=C(c1ccc(F)cc1)C(=S)N2C(=O)c1ccc(C)cc1", "activation": "6.69%"}
{"molecule": "COc1ccc(Cn2c(C)c(C)c(C#N)c2NC(=O)Nc2ccc(F)cc2)cc1", "activation": "2.83%"}
{"molecule": "COc1cccc(CNC(=O)c2nnn(CC(=O)Nc3cc(Cl)ccc3C)c2N)c1", "activation": "2.75%"}
{"molecule": "O=C(COC(=O)c1cccc(Br)c1)Nc1cccc2c1C(=O)c1ccccc1C2=O", "activation": "8.85% (active)"}
{"molecule": "O=C(Nc1nc(-c2ccc(-c3ccccc3)cc2)cs1)c1cnccn1", "activation": "10.5% (active)"}
{"molecule": "COc1ccc2nc(NC(=O)c3ccc(Br)s3)sc2c1", "activation": "5.97%"}
{"molecule": "O=C(c1cc(-c2cccc(O)c2)on1)N1CCc2ccccc2C1", "activation": "-1.12%"}
{"molecule": "COc1ccc(-c2cc(NC=O)c3ncc(-c4ccccc4)n3c2)cc1OC", "activation": "17.6% (active)"}
{"molecule": "Cc1ccc2nc(-c3ccncc3)cc(C(=O)Nc3ccc(OC(F)F)cc3)c2c1", "activation": "1.63%"}
{"molecule": "CCCCN1CC(C)(C)[C@H](CC(=O)Nc2ccc(Br)cc2)C1=O", "activation": "1.84%"}
{"molecule": "COc1cccc(CNCCc2c[nH]c3ccccc23)c1OCc1ccccc1F", "activation": "32% (active)"}
{"molecule": "COc1c(Cl)cc(C(=O)Nc2ccc(Cl)cn2)cc1Cl", "activation": "2.15%"}
{"molecule": "Cc1ccc(C(=O)Nc2ccc(NC(=O)c3cccs3)cc2)c(C)c1", "activation": "2.47%"}
{"molecule": "Cc1ccc(-c2csc(NC(=O)Cn3[nH]c(=O)c4ccccc4c3=O)n2)cc1", "activation": "2.98%"}
{"molecule": "COC(=O)c1sccc1NC(=O)CCC1CCCC1", "activation": "0.35%"}
{"molecule": "Cc1ccc(CCC(=O)Nc2ncc(Cc3cc(Cl)ccc3Cl)s2)o1", "activation": "15.2% (active)"}
{"molecule": "COC(=O)c1nc2n(n1)C(c1ccc([N+](=O)[O-])cc1)C(C(=O)Nc1ccc(Cl)cc1)=C(C)N2", "note": "(centres undefined)", "activation": "-3.03%"}
{"molecule": "O=C(Nc1ccc2oc(-c3ccc4ccccc4c3)nc2c1)c1cccs1", "activation": "3.96%"}
{"molecule": "CCOc1ccc(/C=C/C(=O)OCC(=O)c2ccccc2OC)cc1OC", "activation": "4.4%"}
{"molecule": "Cc1ccc(-n2nc(C)c(/C=N/NC(=O)c3cccs3)c2Cl)cc1", "activation": "12% (active)"}
{"molecule": "CC(=O)Nc1ccc(-c2csc(NC(=O)Nc3ccccc3)n2)cc1", "activation": "26.9% (active)"}
{"molecule": "O=C(NCCc1c[nH]c2ccc(Cl)cc12)c1ccc([N+](=O)[O-])cc1", "activation": "3.47%"}
{"molecule": "COc1ccc(C)c(Cn2c(-c3nonc3N)nc3ccccc32)c1", "activation": "-0.25%"}
{"molecule": "CCn1c(SCC(=O)Nc2cccc(F)c2)nnc1-c1cc2cc(Br)ccc2o1", "activation": "2.27%"}
{"molecule": "COC(=O)c1c(C)[nH]c(C(=O)/C=C/c2ccc(Cl)cc2)c1C", "activation": "2.58%"}
